# Test results published in PubChem BioAssay (EPA / NIEHS).
# Results filed as inconclusive are left out. A structure can be active in one record and inactive in another. The source made the active and inactive calls. Rule for the calls, unless noted: active = hit-call score of the fitted dose curve at least 0.9, where 1 is the maximum; inconclusive = response in the unintended direction; inactive = score below 0.9.
# How the values were obtained:
# [1] = ATG_VDRE_CIS: Attagene CIS-FACTORIAL HepG2 Assay for human Vitamin D Receptor Element (VDRE) (AID 2282968; active = hit-call score of the fitted dose curve at least 0.9, where 1 is the maximum; inactive = score below 0.9); conditions: HepG2 VDRE cis-reporter transcription, actives raise or lower the signal
# In short: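 Measures endogenous factor activity through cis-element-driven reporter transcripts in transiently transfected HepG2. Cells are treated 24 h; reporter mRNA is quantified by RT-PCR and capillary electrophoresis; fitting is bidirectional.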
# [2] = target: Nuclear receptor subfamily 1 group I member 3 (Homo sapiens) (UniProt Q14994); assay: ATG_CAR_TRANS: Attagene TRANS-FACTORIAL HepG2 Assay for human Constitutive Androstane Receptor (CAR) (AID 2282969); conditions: HepG2 Attagene TRANS-FACTORIAL CAR reporter;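 note: activators raise reporter mRNA above DMSO so AC50 marks induction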
# In short: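 Signal is reporter mRNA induction relative to DMSO, measured 24 h after dosing by RT-PCR with fluorescent primer extension and capillary electrophoresis. Human HepG2 liver cells carried transiently transfected chimeric NR-Gal4/GAL4-UAS reporter constructs.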
# [3] = ATG_M_19_TRANS: Attagene TRANS-FACTORIAL HepG2 Assay for M19 Transcription Factor (Internal Marker) (AID 2282974); conditions: HepG2 Attagene TRANS-FACTORIAL M19 internal marker reporter
# In short: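 Measured here: internal-marker reporter transcript from HepG2 cells transfected with MRTUs, harvested at 24 h. cDNA PCR products were 6-FAM labelled by primer extension, cut with HpaI for 2 h at 37 C, and resolved by CE.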
# [4] = target: Glucocorticoid receptor (Homo sapiens) (UniProt P04150); assay: ATG_GR_TRANS: Attagene TRANS-FACTORIAL HepG2 Assay for human Glucocorticoid Receptor (GR) (AID 2282978); conditions: HepG2 Attagene TRANS GR reporter, mRNA transcription;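 note: activators score as hits since higher reporter transcript over DMSO is fitted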
# In short: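 Measurement of GAL4-UAS-driven reporter mRNA in human HepG2 liver cells 24 h post-dosing, using RT-PCR with fluorescent labelling and capillary electrophoresis; the transfected constructs report exogenous NR-GAL4 chimera activity, fitted upward against DMSO.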
# [5] = target: Oxysterols receptor LXR-alpha (Homo sapiens) (UniProt Q13133); assay: ATG_LXRa_TRANS: Attagene TRANS-FACTORIAL HepG2 Assay for human Liver X Receptor alpha (LXRa) (AID 2282980); conditions: HepG2 Attagene TRANS reporter, LXRa transactivation
# In short: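 Transient HepG2 transfectants, 24 h dosing, RT-PCR/CE mRNA reporter quantitation; gain-of-signal vs DMSO.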
# [6] = target: Oxysterols receptor LXR-beta (Homo sapiens) (UniProt P55055); assay: ATG_LXRb_TRANS: Attagene TRANS-FACTORIAL HepG2 Assay for human Liver X Receptor beta (LXRb) (AID 2282981); conditions: HepG2 Attagene TRANS GAL4-LXRb reporter, mRNA
# In short: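 After 24 h of chemical treatment, transfected HepG2 cells yield total RNA; reporter cDNA is PCR-amplified, FAM-labelled, HpaI-cut and run on capillary electrophoresis. Signal reflects chimeric LXRb-Gal4 activity on GAL4-UAS reporters.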
# [7] = target: Nuclear receptor subfamily 4 group A member 2 (Homo sapiens) (UniProt P43354); assay: ATG_NURR1_TRANS: Attagene TRANS-FACTORIAL HepG2 Assay for human Nuclear Receptor Related Protein 1 (NURR1) (AID 2282985); conditions: HepG2 Attagene TRANS reporter, mRNA readout
# In short: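 Measures transcriptional activation by an exogenous NR-Gal4 chimera in transfected HepG2 liver cells. After 24 h, reporter RNA is reverse-transcribed, amplified and resolved by capillary electrophoresis; DMSO defines baseline.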
# [8] = target: human Peroxisome Proliferator-activated Receptor delta (PPARd), PPARD (gene 5467) (UniProt Q03181); assay: ATG_PPARd_TRANS: Attagene TRANS-FACTORIAL HepG2 Assay for human Peroxisome Proliferator-activated Receptor delta (PPARd) (AID 2283002)
# In short: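 Read-out is induced reporter mRNA, quantified by RT-PCR with fluorescent labelling and capillary electrophoresis after 24 h dosing. Cells are HepG2 transiently carrying multiple GAL4-UAS reporter units driven by exogenous NR-GAL4 chimeras; DMSO serves as baseline.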
# [9] = target: human RAR-related Orphan Receptor beta (RORb), RORB (gene 6096) (UniProt Q92753); assay: ATG_RORb_TRANS: Attagene TRANS-FACTORIAL HepG2 Assay for human RAR-related Orphan Receptor beta (RORb) (AID 2283010)
# In short: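 Multiplexed transcription-factor reporter assay: HepG2 cells transiently carrying NR-Gal4/GAL4-UAS constructs, 24 h treatment, mRNA quantified by RT-PCR plus capillary electrophoresis fluorescence; activity scored as induction over DMSO.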
# [10] = target: human RAR-related Orphan Receptor gamma (RORg), RORC (gene 6097) (UniProt P51449); assay: ATG_RORg_TRANS: Attagene TRANS-FACTORIAL HepG2 Assay for human RAR-related Orphan Receptor gamma (RORg) (AID 2283011)
# In short: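 Activity is scored as increase in GAL4-UAS reporter mRNA over DMSO, detected by fluorescent RT-PCR and capillary electrophoresis in HepG2 cells transiently expressing a RORg-Gal4 chimera, 24 h after dosing.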
# [11] = target: human Vitamin D Receptor (VDR), VDR (gene 7421) (UniProt P11473); assay: ATG_VDR_TRANS: Attagene TRANS-FACTORIAL HepG2 Assay for human Vitamin D Receptor (VDR) (AID 2283022)
# In short: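 Fluorescence of labelled reporter cDNA fragments, resolved by capillary electrophoresis, gives mRNA induction after 24 h treatment of HepG2 cells carrying transfected Gal4-fusion reporter units. Activity is fitted in the positive direction with DMSO as baseline.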
# [12] = target: Peroxisome proliferator-activated receptor gamma (Homo sapiens) (UniProt P37231); assay: ATG_PPARg_TRANS: Attagene TRANS-FACTORIAL HepG2 Assay for human Peroxisome Proliferator-activated Receptor-gamma (PPARg) (AID 2283007)
# In short: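 Multiplexed reporter transcription units in HepG2, 24 h dosing, reporter transcripts quantified by fluorescent RT-PCR and capillary electrophoresis. Increase over DMSO scored.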
# [13] = target: human Thyroid Receptor alpha (THRa1), THRA (gene 7067) (UniProt P10827); assay: ATG_THRa1_TRANS: Attagene TRANS-FACTORIAL HepG2 Assay for human Thyroid Receptor alpha (THRa1) (AID 2283014)
# In short: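 First, HepG2 cells receive multiple GAL4-UAS reporter units and the chimeric receptor. They are then dosed for 24 h, after which RNA is reverse-transcribed, amplified, labelled, HpaI-cut and sized by capillary electrophoresis; gain relative to DMSO is scored.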
# [14] = CCTE_Harrill_HTTr_Viability_MCF7: CCTE's 6-hour Cell Viability Assessment for the High-Throughput Transcriptomics (HTTr) Platform, in MCF-7 cells cultured in DMEM + 10% fetal bovine serum, Harrill Lab (AID 2284010; active = hit-call score of the fitted dose curve at least 0.9, where 1 is the maximum; inactive = score below 0.9)
# In short: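 Eight-point concentration series, six-hour exposure. Propidium iodide exclusion imaged to assess membrane integrity as a cytotoxicity readout; bidirectional fitting was done with DMSO as negative control and activity baseline.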
# [15] = CCTE_Harrill_HTTr_Apoptosis_MCF7: CCTE's 6-hour Apoptosis Assessment for the High-Throughput Transcriptomics (HTTr) Platform, in MCF-7 cells cultured in DMEM + 10% fetal bovine serum, Harrill Lab (AID 2284011; active = hit-call score of the fitted dose curve at least 0.9, where 1 is the maximum; inactive = score below 0.9)
# In short: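 Cells are dosed with test chemicals at eight concentrations and imaged 6 hours later for caspase-3/7 activity using a green fluorogenic detection reagent. Activity is fitted in both directions against DMSO controls.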
# [16] = ATG_GAL4_TRANS: Attagene TRANS-FACTORIAL HepG2 Assay for GAL4 (Internal Marker) (AID 2282976); conditions: HepG2 Attagene TRANS GAL4 internal marker reporter
# In short: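 Fluorescence from capillary electrophoresis of labelled RT-PCR products quantifies reporter mRNA induction after 24 h dosing of HepG2 cells carrying transfected GAL4-UAS reporter transcription units. Vehicle DMSO serves as baseline.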
# [17] = ATG_M_06_TRANS: Attagene TRANS-FACTORIAL HepG2 Assay for M06 Transcription Factor (Internal Marker) (AID 2282983); conditions: HepG2 Attagene TRANS M06 internal marker reporter;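 note: reporter transcript level by RT-PCR then capillary electrophoresis fluorescence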
# In short: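 Human liver HepG2 cells bearing transiently transfected chimeric NR-GAL4 reporter units were treated with chemicals for 24 h. Total RNA was reverse-transcribed, reporter sequences amplified and labelled, then quantified by capillary electrophoresis. Activity was fitted upward relative to DMSO.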
# [18] = TOX21_p53_BLA_p4_viability: Viability Assessment in the Tox21 HCT-116 p53 Agonism Beta-lactamase Assay, Phase 4 (AID 2283597);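 note: hits lower the luminescence signal meaning cytotoxicity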
# In short: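 Viability is taken as cellular ATP: after 16 h compound exposure of HCT116 cells and a 2 h room-temperature CCF4-AM substrate step, CellTiter-Glo reagent is added and luminescence is measured 30 min later.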
# [19] = ATG_NF_kB_CIS: Attagene CIS-FACTORIAL HepG2 Assay for human Nuclear Factor Kappa B (NF-kB) (AID 2282991; active = hit-call score of the fitted dose curve at least 0.9, where 1 is the maximum; inactive = score below 0.9); conditions: HepG2 Attagene cis-factorial NF-kB reporter mRNA; actives raise or lower the signal
# In short: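 HepG2, transient multi-reporter transfection, cis promoter elements (endogenous TFs). 24 h exposure. Total RNA → RT → PCR → 6-FAM label → HpaI → CE. Gain/loss vs DMSO.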
# [20] = target: Bile acid receptor (Homo sapiens) (UniProt Q96RI1); assay: ATG_FXR_TRANS: Attagene TRANS-FACTORIAL HepG2 Assay for Farnesoid X Receptor (FXR) (AID 2282979); conditions: HepG2 Attagene TRANS FXR-GAL4 reporter transcription;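 note: hits raise reporter mRNA above DMSO so AC50 marks FXR activation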
# In short: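 Chimeric FXR-GAL4 activity in transiently transfected human HepG2 liver cells is scored as induction of reporter mRNA after 24 h of dosing. Detection uses RT-PCR with fluorescent labelling and capillary electrophoresis, with DMSO serving as baseline.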
# Chain of Glucocorticoid receptor (Homo sapiens) (P04150 whole entry, looked up, the tested form may be a part): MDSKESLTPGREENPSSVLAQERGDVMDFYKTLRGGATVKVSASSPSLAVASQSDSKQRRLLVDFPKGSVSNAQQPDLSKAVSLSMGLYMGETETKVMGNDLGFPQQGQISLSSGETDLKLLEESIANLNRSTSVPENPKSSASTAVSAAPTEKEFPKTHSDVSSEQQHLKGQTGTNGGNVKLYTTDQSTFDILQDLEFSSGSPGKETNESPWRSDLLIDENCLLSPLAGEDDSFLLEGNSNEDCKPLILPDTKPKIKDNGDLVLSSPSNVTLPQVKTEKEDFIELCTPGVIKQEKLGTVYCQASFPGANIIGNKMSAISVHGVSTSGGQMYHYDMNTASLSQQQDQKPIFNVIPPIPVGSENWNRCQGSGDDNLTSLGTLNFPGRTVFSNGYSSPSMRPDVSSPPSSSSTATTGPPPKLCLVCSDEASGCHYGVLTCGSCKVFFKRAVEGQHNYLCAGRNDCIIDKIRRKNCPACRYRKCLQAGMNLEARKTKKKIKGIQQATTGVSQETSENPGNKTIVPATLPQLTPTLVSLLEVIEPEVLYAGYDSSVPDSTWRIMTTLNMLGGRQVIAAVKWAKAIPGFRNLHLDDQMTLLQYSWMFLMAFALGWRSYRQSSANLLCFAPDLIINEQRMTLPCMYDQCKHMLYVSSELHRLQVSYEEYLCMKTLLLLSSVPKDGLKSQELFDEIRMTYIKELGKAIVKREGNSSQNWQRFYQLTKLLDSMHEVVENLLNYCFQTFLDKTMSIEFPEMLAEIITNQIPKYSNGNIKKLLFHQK
# Chain of Oxysterols receptor LXR-alpha (Homo sapiens) (Q13133 whole entry, looked up): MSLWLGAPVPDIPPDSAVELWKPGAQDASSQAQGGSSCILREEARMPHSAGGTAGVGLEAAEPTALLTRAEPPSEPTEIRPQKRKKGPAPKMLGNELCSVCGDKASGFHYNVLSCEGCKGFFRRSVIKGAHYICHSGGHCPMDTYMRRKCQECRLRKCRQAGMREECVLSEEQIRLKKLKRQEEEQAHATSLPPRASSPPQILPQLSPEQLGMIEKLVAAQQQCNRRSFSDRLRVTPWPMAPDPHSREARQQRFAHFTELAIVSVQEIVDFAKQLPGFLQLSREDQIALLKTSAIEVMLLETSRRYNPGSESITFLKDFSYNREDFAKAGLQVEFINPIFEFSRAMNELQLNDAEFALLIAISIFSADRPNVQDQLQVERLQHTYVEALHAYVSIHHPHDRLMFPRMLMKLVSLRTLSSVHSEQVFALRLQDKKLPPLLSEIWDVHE
# Chain of human Thyroid Receptor alpha (THRa1), THRA (gene 7067) (P10827 whole entry, looked up, the tested form may be a part): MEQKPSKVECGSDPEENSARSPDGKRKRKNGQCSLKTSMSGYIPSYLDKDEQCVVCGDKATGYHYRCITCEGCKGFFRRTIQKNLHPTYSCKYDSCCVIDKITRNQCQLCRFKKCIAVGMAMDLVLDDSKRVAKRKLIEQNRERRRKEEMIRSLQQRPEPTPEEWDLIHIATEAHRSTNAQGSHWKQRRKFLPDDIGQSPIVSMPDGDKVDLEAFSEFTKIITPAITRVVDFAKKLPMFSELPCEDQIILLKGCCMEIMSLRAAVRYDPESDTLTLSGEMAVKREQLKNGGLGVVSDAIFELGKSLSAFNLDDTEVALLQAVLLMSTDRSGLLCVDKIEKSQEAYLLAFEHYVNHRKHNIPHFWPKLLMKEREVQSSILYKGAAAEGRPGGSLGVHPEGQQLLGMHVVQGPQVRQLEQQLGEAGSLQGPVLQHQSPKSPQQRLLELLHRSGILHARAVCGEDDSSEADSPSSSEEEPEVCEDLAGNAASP
# Chain of human Vitamin D Receptor (VDR), VDR (gene 7421) (P11473 whole entry, looked up, the tested form may be a part): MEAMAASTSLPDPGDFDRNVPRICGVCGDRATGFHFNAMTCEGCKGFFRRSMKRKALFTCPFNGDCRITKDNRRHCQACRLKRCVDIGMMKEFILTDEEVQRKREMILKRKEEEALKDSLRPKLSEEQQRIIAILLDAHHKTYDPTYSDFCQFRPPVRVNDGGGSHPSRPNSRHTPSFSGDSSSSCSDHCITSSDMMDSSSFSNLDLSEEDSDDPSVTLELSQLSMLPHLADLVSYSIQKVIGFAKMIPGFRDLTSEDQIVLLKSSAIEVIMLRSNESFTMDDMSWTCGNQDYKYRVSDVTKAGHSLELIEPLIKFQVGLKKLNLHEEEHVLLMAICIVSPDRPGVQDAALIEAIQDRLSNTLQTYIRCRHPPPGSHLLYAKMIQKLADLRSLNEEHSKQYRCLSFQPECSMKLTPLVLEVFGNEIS
# Chain of Peroxisome proliferator-activated receptor gamma (Homo sapiens) (P37231 whole entry, looked up): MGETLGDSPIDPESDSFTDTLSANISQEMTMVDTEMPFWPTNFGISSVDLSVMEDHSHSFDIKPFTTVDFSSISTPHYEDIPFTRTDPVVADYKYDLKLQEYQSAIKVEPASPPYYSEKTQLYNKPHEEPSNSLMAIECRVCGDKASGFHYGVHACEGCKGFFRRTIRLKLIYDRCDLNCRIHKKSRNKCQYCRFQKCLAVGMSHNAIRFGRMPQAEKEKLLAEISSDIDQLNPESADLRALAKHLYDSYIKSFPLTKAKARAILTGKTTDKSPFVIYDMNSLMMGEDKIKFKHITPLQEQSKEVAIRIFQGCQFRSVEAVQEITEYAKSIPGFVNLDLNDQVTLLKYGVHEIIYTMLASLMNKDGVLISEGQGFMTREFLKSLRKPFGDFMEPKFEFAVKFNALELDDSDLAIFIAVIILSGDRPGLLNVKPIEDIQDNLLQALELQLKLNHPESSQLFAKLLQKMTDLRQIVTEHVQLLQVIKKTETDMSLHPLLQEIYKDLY
# Chain of human RAR-related Orphan Receptor gamma (RORg), RORC (gene 6097) (P51449 whole entry, looked up, the tested form may be a part): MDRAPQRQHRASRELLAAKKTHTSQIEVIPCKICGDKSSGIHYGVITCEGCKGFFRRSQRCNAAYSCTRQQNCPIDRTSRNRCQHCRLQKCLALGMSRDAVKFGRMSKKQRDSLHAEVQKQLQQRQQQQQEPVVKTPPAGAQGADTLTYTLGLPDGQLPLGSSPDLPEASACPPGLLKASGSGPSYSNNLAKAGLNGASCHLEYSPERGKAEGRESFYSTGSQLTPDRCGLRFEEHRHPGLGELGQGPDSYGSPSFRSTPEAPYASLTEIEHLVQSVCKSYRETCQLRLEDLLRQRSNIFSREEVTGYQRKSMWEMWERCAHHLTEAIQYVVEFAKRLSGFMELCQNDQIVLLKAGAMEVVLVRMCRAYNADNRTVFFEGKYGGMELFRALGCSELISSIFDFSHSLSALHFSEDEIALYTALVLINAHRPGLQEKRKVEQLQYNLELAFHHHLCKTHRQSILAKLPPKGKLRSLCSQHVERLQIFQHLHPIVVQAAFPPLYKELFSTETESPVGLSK
# Chain of human Peroxisome Proliferator-activated Receptor delta (PPARd), PPARD (gene 5467) (Q03181 whole entry, looked up, the tested form may be a part): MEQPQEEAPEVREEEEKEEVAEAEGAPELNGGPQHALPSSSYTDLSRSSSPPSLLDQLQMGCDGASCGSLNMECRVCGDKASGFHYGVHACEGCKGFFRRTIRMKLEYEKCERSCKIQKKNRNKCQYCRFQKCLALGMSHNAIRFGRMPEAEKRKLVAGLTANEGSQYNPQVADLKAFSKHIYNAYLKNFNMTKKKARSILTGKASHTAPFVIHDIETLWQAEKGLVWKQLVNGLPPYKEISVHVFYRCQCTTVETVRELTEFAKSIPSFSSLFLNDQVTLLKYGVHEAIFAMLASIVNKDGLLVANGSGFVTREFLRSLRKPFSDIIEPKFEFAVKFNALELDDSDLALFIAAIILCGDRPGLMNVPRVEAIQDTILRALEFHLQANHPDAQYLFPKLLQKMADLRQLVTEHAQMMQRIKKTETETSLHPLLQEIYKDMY
# Chain of Oxysterols receptor LXR-beta (Homo sapiens) (P55055 whole entry, looked up, the tested form may be a part): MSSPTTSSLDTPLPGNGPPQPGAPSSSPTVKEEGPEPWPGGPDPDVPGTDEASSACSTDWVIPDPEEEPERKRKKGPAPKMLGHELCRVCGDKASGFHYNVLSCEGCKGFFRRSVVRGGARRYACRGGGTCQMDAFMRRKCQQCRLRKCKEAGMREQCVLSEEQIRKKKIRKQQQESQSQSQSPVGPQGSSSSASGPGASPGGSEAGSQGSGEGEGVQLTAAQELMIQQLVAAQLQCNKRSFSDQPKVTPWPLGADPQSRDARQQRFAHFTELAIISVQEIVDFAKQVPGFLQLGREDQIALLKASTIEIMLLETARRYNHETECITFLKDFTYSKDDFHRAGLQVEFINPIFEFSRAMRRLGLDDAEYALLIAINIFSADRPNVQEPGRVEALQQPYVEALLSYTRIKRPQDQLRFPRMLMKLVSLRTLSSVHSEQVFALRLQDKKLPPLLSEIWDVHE
# Chain of Nuclear receptor subfamily 4 group A member 2 (Homo sapiens) (P43354 whole entry, looked up, the tested form may be a part): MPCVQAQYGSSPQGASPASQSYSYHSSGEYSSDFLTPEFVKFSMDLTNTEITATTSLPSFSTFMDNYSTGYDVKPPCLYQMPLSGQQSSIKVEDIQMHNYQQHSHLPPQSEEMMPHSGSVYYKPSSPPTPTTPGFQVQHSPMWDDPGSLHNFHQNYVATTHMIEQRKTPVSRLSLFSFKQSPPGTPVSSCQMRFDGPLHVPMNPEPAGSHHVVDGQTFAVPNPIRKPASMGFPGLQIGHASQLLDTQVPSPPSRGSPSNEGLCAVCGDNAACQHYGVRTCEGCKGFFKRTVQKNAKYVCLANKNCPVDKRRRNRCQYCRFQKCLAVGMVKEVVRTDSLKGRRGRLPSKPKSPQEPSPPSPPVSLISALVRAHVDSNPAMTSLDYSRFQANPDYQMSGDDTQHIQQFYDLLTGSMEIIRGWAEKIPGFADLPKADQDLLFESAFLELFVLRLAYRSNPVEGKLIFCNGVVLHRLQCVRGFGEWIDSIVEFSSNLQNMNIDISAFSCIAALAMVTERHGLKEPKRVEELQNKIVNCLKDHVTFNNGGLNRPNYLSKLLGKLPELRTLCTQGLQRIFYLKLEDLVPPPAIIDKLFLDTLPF
smiles,measurement,setting,value
OCCc1ccccn1,outcome,[1],inactive
same,outcome,[2],inactive
same,outcome,[3],inactive
same,outcome,[4],inactive
same,outcome,[5],inactive
same,outcome,[6],inactive
same,outcome,[7],inactive
same,outcome,[8],inactive
same,outcome,[9],inactive
same,outcome,[10],inactive
same,outcome,[11],inactive
CC(C)(Oc1ccc(Cl)cc1)C(=O)O,outcome,[1],inactive
same,outcome,[3],inactive
same,outcome,[5],inactive
same,outcome,[8],inactive
same,AC50,[12],69.3 µM (active)
same,outcome,[13],inactive
same,outcome,[11],inactive
same,outcome,[14],inactive
same,outcome,[15],inactive
CC(C)n1c(/C=C/[C@@H](O)C[C@@H](O)CC(=O)O)c(-c2ccc(F)cc2)c2ccccc21,outcome,[3],inactive
same,outcome,[16],inactive
same,outcome,[4],inactive
same,outcome,[5],inactive
same,outcome,[6],inactive
same,outcome,[17],inactive
same,outcome,[8],inactive
same,AC50,[12],5.07 µM (active)
same,AC50,[18],43.3 µM (active)
same,outcome,[18],inactive
same,outcome,[14],inactive
same,outcome,[15],inactive
C[Si](C)(C)O[Si](C)(C)O[Si](C)(C)C,outcome,[1],inactive
same,outcome,[3],inactive
same,outcome,[5],inactive
same,outcome,[17],inactive
same,outcome,[19],inactive
same,outcome,[8],inactive
same,outcome,[12],inactive
same,outcome,[11],inactive
c1ccc2c(c1)Oc1ccccc1S2,outcome,[2],inactive
same,outcome,[3],inactive
same,outcome,[4],inactive
same,outcome,[8],inactive
same,outcome,[13],inactive
same,outcome,[11],inactive
same,outcome,[18],inactive
O=C(O)c1nc(Cl)c(Cl)c(Cl)c1Cl,outcome,[1],inactive
same,outcome,[16],inactive
same,outcome,[4],inactive
same,outcome,[5],inactive
same,outcome,[6],inactive
same,outcome,[7],inactive
same,outcome,[8],inactive
same,outcome,[13],inactive
same,outcome,[11],inactive
CCOC(=O)c1ccccc1,outcome,[3],inactive
same,AC50,[4],27.9 µM (active)
same,outcome,[5],inactive
same,outcome,[6],inactive
same,outcome,[7],inactive
same,outcome,[8],inactive
same,outcome,[12],inactive
same,outcome,[9],inactive
same,outcome,[10],inactive
same,outcome,[18],inactive
CC/C=C/CCO,outcome,[1],inactive
same,outcome,[16],inactive
same,outcome,[20],inactive
same,outcome,[5],inactive
same,outcome,[17],inactive
same,outcome,[7],inactive
same,outcome,[10],inactive
same,outcome,[13],inactive
same,outcome,[11],inactive
same,outcome,[18],inactive
Nc1ccc(S(=O)(=O)Nc2cnc3ccccc3n2)cc1,outcome,[1],inactive
same,outcome,[5],inactive
same,outcome,[7],inactive
same,outcome,[12],inactive
same,outcome,[13],inactive
same,outcome,[11],inactive
same,outcome,[14],inactive
same,outcome,[15],inactive
CN(C)N=Nc1ccccc1,outcome,[1],inactive
same,outcome,[3],inactive
same,outcome,[16],inactive
same,outcome,[5],inactive
same,outcome,[6],inactive
same,outcome,[7],inactive
same,outcome,[19],inactive
same,outcome,[8],inactive
same,outcome,[10],inactive
same,outcome,[13],inactive
same,outcome,[18],inactive
OCCOCCOCCOCCOCCO,outcome,[1],inactive
same,outcome,[16],inactive
same,outcome,[6],inactive
same,outcome,[17],inactive
same,outcome,[7],inactive
same,outcome,[8],inactive
same,outcome,[12],inactive
same,outcome,[9],inactive
same,outcome,[10],inactive
same,outcome,[13],inactive
CN(C)CCCN1c2ccccc2CCc2ccc(Cl)cc21,outcome,[16],inactive
same,outcome,[4],inactive
same,outcome,[17],inactive
same,outcome,[7],inactive
same,outcome,[19],inactive
same,outcome,[12],inactive
same,outcome,[13],inactive
same,AC50,[18],73.9 µM (active)
same,outcome,[18],inactive
same,AC50,[14],66.7 µM (active)
same,AC50,[15],45.5 µM (active)
CCCC[N+]1(C)CCCC1,outcome,[5],inactive
same,outcome,[6],inactive
same,outcome,[12],inactive
same,outcome,[9],inactive
